# Assay results published in PubChem BioAssay (EPA / NIEHS).
# Values joined by “and” are separate entries in the source; they are usually repeats but may differ in a detail not shown here. Identical values can stand only once. Records with an inconclusive call do not appear. A structure can be active in one record and inactive in another. Active and inactive are the calls of the source. How the source made its calls: active means hit-call score of the fitted dose curve at least 0.9, where 1 is the maximum; inconclusive means response in the unintended direction; inactive means score below 0.9.
# Tests used:
# [1] = target: bovine Gamma-Aminobutyric Acid Type A Receptor BDZ, alpha 5 site (GABARa5), GABRA5 (gene 523515) (UniProt Q08E50); assay: NVS_LGIC_bGABARa5: NovaScreen (NVS) Ligand-Gated Ion Channel Assay for bovine Gamma-Aminobutyric Acid Type A Receptor BDZ, alpha 5 site (GABARa5) (AID 2283323)
# Procedure, shortened: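 Radioligand competitive displacement binding on bovine hippocampal membranes, read 1 hr after dosing by filter-based scintillation counting. Primary screen at 25 uM in duplicate; actives (e.g. ≥30% inhibition) then run in concentration-response up to 50 uM.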
# [2] = target: rat Thyrotropin Releasing Hormone Receptor (TRH), Trhr (gene 25570) (UniProt Q01717); assay: NVS_GPCR_rTRH: NovaScreen (NVS) G Protein-Coupled Receptor Assay for rat Thyrotropin Releasing Hormone Receptor (TRH) (AID 2283329);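 further: hit means lower bound tracer signal versus DMSO baseline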
# Chain of rat Thyrotropin Releasing Hormone Receptor (TRH), Trhr (gene 25570) (Q01717 whole entry, looked up): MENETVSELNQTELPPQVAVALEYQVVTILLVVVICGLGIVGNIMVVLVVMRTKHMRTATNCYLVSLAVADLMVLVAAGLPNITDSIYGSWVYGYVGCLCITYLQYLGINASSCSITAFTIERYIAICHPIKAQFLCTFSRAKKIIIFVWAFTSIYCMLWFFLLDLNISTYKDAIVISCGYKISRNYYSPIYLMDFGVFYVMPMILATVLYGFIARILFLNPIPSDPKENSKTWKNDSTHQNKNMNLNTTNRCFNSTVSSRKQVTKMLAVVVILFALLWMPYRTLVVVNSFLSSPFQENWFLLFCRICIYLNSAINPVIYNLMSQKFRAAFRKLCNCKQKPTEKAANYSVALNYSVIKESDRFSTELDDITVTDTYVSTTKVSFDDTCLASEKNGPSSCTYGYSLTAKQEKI
# Procedure, shortened: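 Rat forebrain membrane prep, radioligand displacement, filter scintillation readout at 4 h. Single conc 25 uM, duplicate; actives retested as concentration series. DMSO = negative control/baseline.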
# [3] = target: rat Peripheral-type Benzodiazepine Receptor (PBR), Tspo (gene 24230) (UniProt P16257); assay: NVS_MP_rPBR: NovaScreen (NVS) Membrane Protein Assay for rat Peripheral-type Benzodiazepine Receptor (PBR) (AID 2283335)
# Chain of rat Peripheral-type Benzodiazepine Receptor (PBR), Tspo (gene 24230) (P16257 whole entry, looked up): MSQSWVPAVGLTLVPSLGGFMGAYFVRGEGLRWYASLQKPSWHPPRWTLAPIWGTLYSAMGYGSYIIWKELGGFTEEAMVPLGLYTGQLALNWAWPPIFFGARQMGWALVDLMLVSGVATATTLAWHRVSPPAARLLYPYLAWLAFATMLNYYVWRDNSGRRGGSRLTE
# Procedure, shortened: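 Rat kidney membranes; radioligand binding with displacement, filter-based scintillation counting, 1 h incubation. Primary screen in duplicate at 25 uM, actives followed in concentration series; loss of binding vs DMSO.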
# [4] = target: human Peripheral-type Benzodiazepine Receptor (PBR), TSPO (gene 706) (UniProt P30536); assay: NVS_MP_hPBR: NovaScreen (NVS) Membrane Protein Assay for human Peripheral-type Benzodiazepine Receptor (PBR) (AID 2283331);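 further: hits reduce radioligand binding relative to DMSO baseline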
# Chain of human Peripheral-type Benzodiazepine Receptor (PBR), TSPO (gene 706) (P30536 whole entry, looked up): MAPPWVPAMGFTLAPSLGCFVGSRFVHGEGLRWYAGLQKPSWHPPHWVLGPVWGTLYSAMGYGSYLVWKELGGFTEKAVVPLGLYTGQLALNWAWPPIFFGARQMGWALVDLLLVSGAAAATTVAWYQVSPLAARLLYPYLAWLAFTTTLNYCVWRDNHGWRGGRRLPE
# Procedure, shortened: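 Scintillation counts of filter-bound radioligand served as read-out after 1 h chemical dosing of human colonic membrane preparations. Activity was scored as signal loss against DMSO; initial duplicates at 25 uM, confirmatory concentration series afterward.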
# [5] = target: rat Neonicotinoid receptor (NNR), Chrna7 (gene 25302) (UniProt Q05941); assay: NVS_LGIC_rNNR_BungSens: NovaScreen (NVS) Ligand-Gated Ion Channel Assay for rat Neonicotinoid receptor (NNR) (AID 2283315)
# Chain of rat Neonicotinoid receptor (NNR), Chrna7 (gene 25302) (Q05941 whole entry, looked up): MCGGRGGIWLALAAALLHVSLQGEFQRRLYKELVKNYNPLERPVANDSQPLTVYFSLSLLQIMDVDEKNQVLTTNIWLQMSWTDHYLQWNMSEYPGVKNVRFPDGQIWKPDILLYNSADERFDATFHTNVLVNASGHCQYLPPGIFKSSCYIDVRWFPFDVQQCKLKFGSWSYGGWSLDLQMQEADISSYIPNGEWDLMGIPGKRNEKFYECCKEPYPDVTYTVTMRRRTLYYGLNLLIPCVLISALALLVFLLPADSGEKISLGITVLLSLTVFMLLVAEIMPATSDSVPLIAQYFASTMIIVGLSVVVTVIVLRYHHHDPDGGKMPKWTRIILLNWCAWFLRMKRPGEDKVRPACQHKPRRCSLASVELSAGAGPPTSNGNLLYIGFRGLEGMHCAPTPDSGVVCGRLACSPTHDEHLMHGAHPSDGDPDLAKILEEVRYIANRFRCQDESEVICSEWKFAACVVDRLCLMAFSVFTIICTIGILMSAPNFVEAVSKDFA
# Procedure, shortened: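 Radioligand displacement binding on rat cortical membranes, 2.5 h incubation, filtration and scintillation counting. Loss of specific binding fitted relative to DMSO.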
# [6] = NVS_IC_rCaBTZCHL: NovaScreen (NVS) Ion Channel Assay for Calcium Channel, Type L, Benzothiazepine Site (CaBTZCHL) (AID 2283337)
# Procedure, shortened: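 Radioligand displacement at the benzothiazepine site using rat cortical membranes; bound label measured by filtration and scintillation counting 1.5 h after dosing. Single-point 25 uM in duplicate, then concentration series; DMSO baseline.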
# [7] = target: rat Opioid Receptor, Non-selective Sodium (Na+) Binding, Oprm1 (gene 25601) (UniProt P33535); assay: NVS_GPCR_rOpiate_NonSelectiveNa: NovaScreen (NVS) G Protein-Coupled Receptor Assay for rat Opioid Receptor, Non-selective Sodium (Na+) Binding (AID 2283311)
# Chain of rat Opioid Receptor, Non-selective Sodium (Na+) Binding, Oprm1 (gene 25601) (P33535 whole entry, looked up): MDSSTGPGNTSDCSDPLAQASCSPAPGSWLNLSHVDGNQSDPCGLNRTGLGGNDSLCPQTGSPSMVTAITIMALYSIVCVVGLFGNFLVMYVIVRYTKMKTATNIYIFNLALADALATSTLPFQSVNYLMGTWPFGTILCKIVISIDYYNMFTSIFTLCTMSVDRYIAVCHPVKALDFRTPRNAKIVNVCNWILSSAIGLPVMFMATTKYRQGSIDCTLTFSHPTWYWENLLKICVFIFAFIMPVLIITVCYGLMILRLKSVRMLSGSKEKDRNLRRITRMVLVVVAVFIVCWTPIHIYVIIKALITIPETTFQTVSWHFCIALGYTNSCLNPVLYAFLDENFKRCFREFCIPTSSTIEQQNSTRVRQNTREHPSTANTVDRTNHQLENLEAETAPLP
# Procedure, shortened: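 Rat forebrain membranes, radioligand displacement with filter scintillation counting, 1.5 h incubation. Screened in duplicate at 25 µM; hits then run in concentration-response up to 50 µM; loss of binding fitted versus DMSO.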
# [8] = target: rat Vasopressin 1 Receptor (V1), Avpr1a (gene 25107) (UniProt P30560); assay: NVS_GPCR_rV1: NovaScreen (NVS) G Protein-Coupled Receptor Assay for rat Vasopressin 1 Receptor (V1) (AID 2283316)
# Chain of rat Vasopressin 1 Receptor (V1), Avpr1a (gene 25107) (P30560 whole entry, looked up): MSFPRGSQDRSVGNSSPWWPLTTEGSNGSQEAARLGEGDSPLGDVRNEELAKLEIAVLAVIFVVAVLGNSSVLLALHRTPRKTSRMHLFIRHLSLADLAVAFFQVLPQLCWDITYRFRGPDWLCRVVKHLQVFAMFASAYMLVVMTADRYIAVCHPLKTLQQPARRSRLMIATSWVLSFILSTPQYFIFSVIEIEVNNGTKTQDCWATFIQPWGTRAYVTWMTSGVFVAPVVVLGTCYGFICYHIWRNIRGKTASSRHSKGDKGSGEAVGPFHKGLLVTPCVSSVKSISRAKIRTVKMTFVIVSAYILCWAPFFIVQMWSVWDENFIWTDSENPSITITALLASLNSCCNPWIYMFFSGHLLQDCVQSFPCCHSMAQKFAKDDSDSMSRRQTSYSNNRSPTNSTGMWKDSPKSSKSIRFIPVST
# Procedure, shortened: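 Radioligand binding on rat liver membranes, 1.5 h incubation, filter-based scintillation counting. Single 25 uM screen in duplicate; chemicals meeting threshold (e.g. 30% inhibition) run in concentration-response up to 50 uM.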
# [9] = target: rat Opioid Receptor, Non-selective Binding, Oprm1 (gene 25601) (UniProt P33535); assay: NVS_GPCR_rOpiate_NonSelective: NovaScreen (NVS) G Protein-Coupled Receptor Assay for rat Opioid Receptor, Non-selective Binding (AID 2283318)
# Chain of rat Opioid Receptor, Non-selective Binding, Oprm1 (gene 25601) (P33535 whole entry, looked up): as the sequence (P33535 whole entry, looked up) above
# Procedure, shortened: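 Rat forebrain membranes, cell-free radioligand binding with filter-based scintillation counting, read 1.5 h after dosing. Primary screen in duplicate at 25 uM; actives retested in concentration series. Loss of signal versus DMSO baseline scored.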
# [10] = target: Sodium channel protein type 1 subunit alpha (Rattus norvegicus) (UniProt P04774); assay: NVS_IC_rNaCh_site2: NovaScreen (NVS) Ion Channel Assay for rat Sodium Channel, Site 2 (NaCh) (AID 2283322);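 further: hit means loss of radioligand binding signal relative to DMSO so AC50 marks displacement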
# Procedure, shortened: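 Membranes: rat forebrain. Format: competitive radioligand displacement, filter separation, scintillation readout, 1 h exposure. Primary screen in duplicate at 25 uM; actives retested in concentration series.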
# [11] = target: rat Adrenergic Receptor, Beta (Adrb), Non-selective Binding, Adrb1 (gene 24925) (UniProt P18090); assay: NVS_GPCR_rAdrb_NonSelective: NovaScreen (NVS) G Protein-Coupled Receptor Assay for rat Adrenergic Receptor, Beta (Adrb), Non-selective Binding (AID 2283298)
# Procedure, shortened: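 Non-selective beta-adrenergic radioligand binding in rat cortical membranes, 1 h incubation, filter-based scintillation read-out. Primary screen 25 uM in duplicate; hits retested in concentration-response up to 50 uM, DMSO baseline.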
# [12] = target: rat Serotonin, 5-Hydroxytryptamine Receptor (5HT), Non-Selective Binding, Htr1a (gene 24473) (UniProt P19327); assay: NVS_GPCR_r5HT_NonSelective: NovaScreen (NVS) G Protein-Coupled Receptor Assay for rat Serotonin, 5-Hydroxytryptamine Receptor (5HT), Non-Selective Binding (AID 2283295)
# Procedure, shortened: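 Radioligand displacement on rat cortical membranes, 1 h incubation, filter-based scintillation counting. Primary duplicates at 25 uM, actives retested in concentration series; loss of signal fitted against DMSO as baseline.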
# [13] = target: rat Adrenergic, Alpha 1A Receptor (Adra1A), Adra1a (gene 29412) (UniProt P43140); assay: NVS_GPCR_rAdra1A: NovaScreen (NVS) G Protein-Coupled Receptor Assay for rat Adrenergic, Alpha 1A Receptor (Adra1A) (AID 2283296)
# Chain of rat Adrenergic, Alpha 1A Receptor (Adra1A), Adra1a (gene 29412) (P43140 whole entry, looked up): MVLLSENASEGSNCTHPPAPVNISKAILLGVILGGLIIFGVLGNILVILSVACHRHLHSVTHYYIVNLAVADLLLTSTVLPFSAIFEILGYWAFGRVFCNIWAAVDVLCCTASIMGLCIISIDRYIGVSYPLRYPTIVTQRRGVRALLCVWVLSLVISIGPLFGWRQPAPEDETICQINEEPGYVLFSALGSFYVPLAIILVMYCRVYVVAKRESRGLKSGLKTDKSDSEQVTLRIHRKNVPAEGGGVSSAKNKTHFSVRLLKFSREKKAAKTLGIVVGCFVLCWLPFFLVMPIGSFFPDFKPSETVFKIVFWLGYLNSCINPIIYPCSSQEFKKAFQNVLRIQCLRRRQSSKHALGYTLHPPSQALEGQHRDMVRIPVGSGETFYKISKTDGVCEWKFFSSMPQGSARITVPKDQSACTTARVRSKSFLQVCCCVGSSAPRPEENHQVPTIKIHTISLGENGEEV
# Procedure, shortened: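 Rat cortical membranes pretreated with chlorethyl clonidine; competitive radioligand displacement, 1 h. Filter-based scintillation counting. Primary screen in duplicate at 25 uM, actives followed in concentration series.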
# [14] = system: rat Adrenergic, Alpha 1B Receptor (Adra1B), gene 24173; assay: NVS_GPCR_rAdra1B: NovaScreen (NVS) G Protein-Coupled Receptor Assay for rat Adrenergic, Alpha 1B Receptor (Adra1B) (AID 2283297)
# Procedure, shortened: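 Rat liver membranes, radioligand displacement with filter-based scintillation detection, 1 h incubation. Primary screen in duplicate at 25 uM; actives retested in concentration series; activity relative to DMSO.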
# [15] = target: rat Histamine Receptor (H3), Hrh3 (gene 85268) (UniProt Q9QYN8); assay: NVS_GPCR_rH3: NovaScreen (NVS) G Protein-Coupled Receptor Assay for rat Histamine Receptor (H3) (AID 2283303)
# Procedure, shortened: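 Rat forebrain membranes incubated 1 h with compound; radioligand displacement measured by filter-based scintillation counting. Single-concentration duplicates at 25 µM, then concentration-response up to 50 µM, relative to DMSO.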
# Adra2b (gene 24174) = Adra2b (gene 24174) (UniProt P19328); assay: NVS_GPCR_rmAdra2B: NovaScreen (NVS) G Protein-Coupled Receptor Assay for hybird cells Adrenergic, Alpha 2B Receptor (Adra2B) (AID 2283306)
# Procedure, shortened: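 Radioligand filter-binding assay on membrane proteins from neuroglioma/blastoma hybrid cells (rodent), 1 h after dosing; scintillation counting, loss of signal vs DMSO. Primary screen in duplicate at 25 uM, actives then run in concentration series.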
# [16] = target: rat Glutamate Metabotropic Receptor 5 (MGluR5), Grm5 (gene 24418) (UniProt P31424); assay: NVS_GPCR_rmMGluR5: NovaScreen (NVS) G Protein-Coupled Receptor Assay for rat Glutamate Metabotropic Receptor 5 (MGluR5) (AID 2283307)
# Chain of rat Glutamate Metabotropic Receptor 5 (MGluR5), Grm5 (gene 24418) (P31424 whole entry, looked up): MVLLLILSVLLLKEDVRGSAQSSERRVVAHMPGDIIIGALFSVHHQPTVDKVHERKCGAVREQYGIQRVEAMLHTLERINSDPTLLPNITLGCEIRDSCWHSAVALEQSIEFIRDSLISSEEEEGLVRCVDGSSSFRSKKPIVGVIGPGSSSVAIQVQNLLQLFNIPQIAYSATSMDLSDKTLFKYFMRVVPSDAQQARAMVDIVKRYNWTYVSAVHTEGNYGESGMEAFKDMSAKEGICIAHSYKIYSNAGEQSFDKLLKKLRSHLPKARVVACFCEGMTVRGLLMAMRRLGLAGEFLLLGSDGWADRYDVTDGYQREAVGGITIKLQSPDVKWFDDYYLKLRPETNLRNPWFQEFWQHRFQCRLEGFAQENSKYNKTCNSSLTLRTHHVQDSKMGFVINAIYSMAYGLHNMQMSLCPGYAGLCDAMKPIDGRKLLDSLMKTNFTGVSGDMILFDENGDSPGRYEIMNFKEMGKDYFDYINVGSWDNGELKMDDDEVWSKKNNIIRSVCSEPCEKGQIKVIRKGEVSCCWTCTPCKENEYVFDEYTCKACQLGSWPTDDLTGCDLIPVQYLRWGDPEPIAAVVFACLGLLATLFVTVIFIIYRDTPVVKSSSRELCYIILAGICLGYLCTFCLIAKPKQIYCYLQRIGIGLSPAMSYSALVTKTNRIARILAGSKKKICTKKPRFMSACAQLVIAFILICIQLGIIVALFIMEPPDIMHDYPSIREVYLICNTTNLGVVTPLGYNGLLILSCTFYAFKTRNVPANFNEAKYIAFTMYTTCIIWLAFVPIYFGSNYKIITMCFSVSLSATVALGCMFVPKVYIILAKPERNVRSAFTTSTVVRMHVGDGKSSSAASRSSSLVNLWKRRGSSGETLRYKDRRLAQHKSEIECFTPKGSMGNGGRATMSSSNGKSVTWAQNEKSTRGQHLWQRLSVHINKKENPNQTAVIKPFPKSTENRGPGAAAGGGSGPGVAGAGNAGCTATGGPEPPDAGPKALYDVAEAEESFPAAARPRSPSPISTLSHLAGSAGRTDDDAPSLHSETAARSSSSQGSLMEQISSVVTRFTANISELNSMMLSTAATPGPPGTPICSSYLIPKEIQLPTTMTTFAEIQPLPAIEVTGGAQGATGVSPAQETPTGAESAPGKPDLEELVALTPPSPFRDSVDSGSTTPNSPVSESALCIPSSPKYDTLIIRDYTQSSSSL
# Procedure, shortened: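 Rat whole-brain membrane preparation; filter-based radioligand binding read by scintillation counting, 1.5 h after dosing. Single-point screen at 25 uM in duplicate; hits over threshold (e.g. 30% inhibition) retested in concentration-response up to 50 uM; loss of signal vs DMSO.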
# [17] = target: rat Neurokinin-1 Receptor (NK1), Tacr1 (gene 24807) (UniProt P14600); assay: NVS_GPCR_rNK1: NovaScreen (NVS) G Protein-Coupled Receptor Assay for rat Neurokinin-1 Receptor (NK1) (AID 2283309)
# Chain of rat Neurokinin-1 Receptor (NK1), Tacr1 (gene 24807) (P14600 whole entry, looked up): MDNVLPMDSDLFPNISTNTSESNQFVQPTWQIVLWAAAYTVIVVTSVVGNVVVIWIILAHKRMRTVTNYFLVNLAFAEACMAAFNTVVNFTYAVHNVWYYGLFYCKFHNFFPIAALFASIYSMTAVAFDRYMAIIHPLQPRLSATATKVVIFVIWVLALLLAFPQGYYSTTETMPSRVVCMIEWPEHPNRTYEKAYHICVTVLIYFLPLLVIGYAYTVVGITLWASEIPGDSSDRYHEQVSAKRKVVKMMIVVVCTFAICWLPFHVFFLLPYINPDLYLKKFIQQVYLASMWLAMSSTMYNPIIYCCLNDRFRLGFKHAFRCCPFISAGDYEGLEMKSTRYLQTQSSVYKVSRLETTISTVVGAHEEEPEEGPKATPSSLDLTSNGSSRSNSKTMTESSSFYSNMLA
# Procedure, shortened: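 Rat submaxillary gland membranes; radioligand displacement read by filter-based scintillation counting after 1 h. Primary screen in duplicate at 25 uM; actives retested in concentration series; loss of binding fitted versus DMSO.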
# [18] = target: rat Gamma-Aminobutyric Acid Type A Receptor, Non-Selective (GABAR-NonSelective), Gabra1 (gene 29705) (UniProt P62813); assay: NVS_LGIC_rGABAR_NonSelective: NovaScreen (NVS) Ligand-Gated Ion Channel Assay for rat Gamma-Aminobutyric Acid Type A Receptor, Non-Selective (GABAR-NonSelective) (AID 2283326)
# Chain of rat Gamma-Aminobutyric Acid Type A Receptor, Non-Selective (GABAR-NonSelective), Gabra1 (gene 29705) (P62813 whole entry, looked up): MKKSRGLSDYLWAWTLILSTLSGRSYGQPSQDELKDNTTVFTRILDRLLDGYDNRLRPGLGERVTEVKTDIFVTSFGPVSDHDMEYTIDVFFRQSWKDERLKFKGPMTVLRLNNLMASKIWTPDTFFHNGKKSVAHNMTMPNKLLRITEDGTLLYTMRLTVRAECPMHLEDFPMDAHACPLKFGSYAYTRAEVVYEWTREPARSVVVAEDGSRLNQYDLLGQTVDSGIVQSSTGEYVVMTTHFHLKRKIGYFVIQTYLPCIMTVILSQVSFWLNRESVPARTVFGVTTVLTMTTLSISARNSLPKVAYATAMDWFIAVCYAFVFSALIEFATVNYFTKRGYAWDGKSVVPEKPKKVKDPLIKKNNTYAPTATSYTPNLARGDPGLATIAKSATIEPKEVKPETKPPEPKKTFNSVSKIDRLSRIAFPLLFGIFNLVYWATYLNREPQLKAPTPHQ
# Procedure, shortened: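 Radioligand displacement on rat whole-brain extract, 1 h, filter scintillation readout; signal loss fitted versus DMSO. Primary screen in duplicate at 25 uM; hits (e.g. ≥30% inhibition) retested in concentration-response up to 50 uM.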
# [19] = target: Voltage-gated inwardly rectifying potassium channel KCNH2 (Homo sapiens) (UniProt Q12809); assay: NVS_IC_hKhERGCh: NovaScreen (NVS) Ion Channel Assay for human Potassium Channel ERG (KhERGCh) (AID 2283333)
# Procedure, shortened: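 Cell-free radioligand competition binding on hERG protein extracted from CHO cells, read by filter-based scintillation counting 0.75 h after dosing. Primary screen at 25 uM in duplicate, actives followed in concentration series. Signal loss fitted versus DMSO.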
compound,measurement,setting,value
C=C(C)C(N)=O,outcome,[1],inactive
c1coc(CNc2ncnc3nc[nH]c23)c1,outcome,[2],inactive
O=Cc1ccccc1O,outcome,[2],inactive
CCc1cccc(O)c1,outcome,[2],inactive
same,outcome,[3],inactive
C=CC(=O)OCC(CO)(COC(=O)C=C)COC(=O)C=C,AC50,[4],11 µM (active)
C=C1CC[C@H]2O[C@]2(C)CC[C@@H]2[C@@H]1CC2(C)C,AC50,[5],15.6 µM (active)
CN1CCc2cccc3c2[C@H]1Cc1ccc(O)c(O)c1-3,AC50,[4],1.83 µM (active)
CC(=O)c1ccc2ccccc2c1,outcome,[2],inactive
CC1(C)[C@H](C=C(Cl)Cl)[C@H]1C(=O)OCc1cccc(Oc2ccccc2)c1,outcome,[3],inactive
CCCCCCCCCCCCS,AC50,[2],0.929 µM (active)
CCCCCCOc1ccc(O)cc1,AC50,[4],7.77 µM (active)
same,AC50,[3],6.49 µM (active)
CCCCCCCCOS(=O)(=O)O,outcome,[2],inactive
CC(=O)OC(C)(C)C1CC=C(C)CC1 (stereo not drawn),outcome,[6],inactive
C#C[C@]1(O)CC[C@H]2[C@@H]3CCc4cc(O)ccc4[C@H]3CC[C@@]21C,outcome,[7],inactive
same,AC50,[8],25 µM (active)
same,AC50,[9],20.5 µM (active)
same,outcome,[10],inactive
same,AC50,[4],2.52 µM (active) and 13.7 µM (active) and 11.4 µM (active)
same,AC50,[3],4.59 µM (active)
same,outcome,[3],inactive
C1CCCNCC1,outcome,[2],inactive
CC(=O)N(C)C,outcome,[2],inactive
COc1cc(OC)c2ccc(=O)oc2c1,AC50,[4],12.1 µM (active)
same,AC50,[3],0.157 µM (active)
NC(=O)c1c(Cl)cccc1Cl,AC50,[4],3.59 µM (active)
same,outcome,[3],inactive
Cc1cc(O)c(C)c(C)c1O,outcome,[5],inactive
NC(N)=S,outcome,[2],inactive
CC/C(=C(\c1ccccc1)c1ccc(OCCN(C)C)cc1)c1ccccc1,AC50,[11],5.74 µM (active)
same,outcome,[7],inactive
same,outcome,[5],inactive
same,outcome,[8],inactive
same,outcome,[9],inactive
same,AC50,[10],1.56 µM (active)
same,AC50,[6],938 nM (active) and 874 nM (active)
O=C1OC2(c3ccc(O)cc3Oc3cc(O)ccc32)c2ccccc21,AC50,[4],25 µM (active) and 9.1 µM (active)
same,AC50,[3],15.1 µM (active)
same,outcome,[6],inactive
C=C1CC/C=C(\C)CC[C@@H]2[C@@H]1CC2(C)C,outcome,[6],inactive
CCCCCC1C(=O)CCC1CC(=O)OC (stereo not drawn),AC50,[3],11.6 µM (active) and 25 µM (active)
same,outcome,[6],inactive
Cc1ccc(C(C)(C)O)cc1,outcome,[6],inactive
CC12CCC(C1)C(C)(C)C2O (stereo not drawn),outcome,[2],inactive
CC(C)C(=O)c1ccccc1,outcome,[2],inactive
CCCc1ccc(N)cc1,outcome,[2],inactive
O=S(=O)(O)c1cc(S(=O)(=O)O)c2c(N=Nc3ccccc3)c(O)ccc2c1,outcome,[2],inactive
CCO[Si](CC)(OCC)OCC,outcome,[2],inactive
O=C(c1ccc(OCCN2CCCCC2)cc1)c1c(-c2ccc(O)cc2)sc2cc(O)ccc12,AC50,[12],5.24 µM (active)
same,AC50,[13],5.36 µM (active)
same,AC50,[14],5.62 µM (active)
same,AC50,[15],25 µM (active)
same,AC50,Adra2b (gene 24174),10.7 µM (active)
same,outcome,[16],inactive
same,AC50,[17],18.2 µM (active)
same,AC50,[7],1.96 µM (active)
same,outcome,[5],inactive
same,AC50,[9],3.64 µM (active)
same,AC50,[10],0.869 µM (active)
same,outcome,[18],inactive
same,outcome,[2],inactive
same,AC50,[19],5.34 µM (active)
same,AC50,[3],6.31 µM (active)
same,outcome,[6],inactive
OCC=Cc1ccccc1,outcome,[2],inactive
CCCCCC(=O)O[C@]1(C(C)=O)CC[C@H]2[C@@H]3CCC4=CC(=O)CC[C@]4(C)[C@H]3CC[C@@]21C,outcome,[2],inactive
Nc1ccc(N)c([N+](=O)[O-])c1,AC50,[4],3.27 µM (active) and 1.74 µM (active)
same,AC50,[3],1.02 µM (active)
same,outcome,[3],inactive
same,outcome,[6],inactive
CCC(C)(C)C1CCC(OC)CC1 (stereo not drawn),outcome,[2],inactive
CC(C)(C)c1cccc(O)c1,outcome,[2],inactive
